# PubChem BioAssay (NCI)
# Compounds without any hit were thinned out: in the full panel of roughly 83,000, 20% have a hit.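 Testing used 96-well plates and a 48-hour single-concentration exposure. Example: -40 means 40% of the starting cells died.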 Unmarked numbers belong to inactive results. The source made the active and inactive calls. The calls were made as follows: active = growth percent below 10; inactive = the rest.
# How the values were obtained:
# Test in all cases: NCI-60 one-dose screen, 48 h (100 = growth as untreated, 0 = no growth, -100 = all killed)
# Settings in all cases: 10 µM unless noted
# [1] = test system: NCI-H23 lung
# [2] = test system: NCI-H226 lung
# [3] = test system: NCI-H322M lung
# [4] = test system: HOP-92 NSCLC
# [5] = test system: NCI-H522 lung
# [6] = test system: A549/ATCC NSCLC
# [7] = test system: 786-0 renal
# [8] = test system: COLO 205 colon
# [9] = test system: DU-145 prostate
# [10] = test system: K-562 leukemia
# [11] = test system: MALME-3M melanoma
# [12] = test system: MDA-MB-231 breast
# [13] = test system: RXF 393 renal
# [14] = test system: SF-268 CNS
# [15] = test system: SF-295 CNS
# [16] = test system: SF-539 CNS
# [17] = test system: UACC-257 melanoma
# [18] = test system: M14 melanoma
# [19] = test system: HOP-62 NSCLC
# [20] = test system: NCI-H460 lung
SMILES,growth [1],growth [2],growth [3],growth [4],growth [5],growth [6],growth [7],growth [8],growth [9],growth [10],growth [11],growth [12],growth [13],growth [14],growth [15],growth [16],growth [17],growth [18],growth [19],growth [20]
CC(=O)Nc1ccc(-n2cnc3cc(-c4ccc(O)cc4)ccc32)cc1C(F)(F)F,21.4%,44.8%,41.1%,44.8%,-33.8% (active),19.4%,20.3%,43.8%,23%,25%,19.1%,42.7%,26%,21.7%,-13.7% (active),24.2%,39.7%,30.3%,,
O=C(c1ccc(OCCN2CCOCC2)cc1)C1[C@H](c2ccc(Cl)cc2)[C@@H](c2ccccc2)NC12C(=O)Nc1ccc(Br)cc12 (some centres not stated),26.1%,44%,,-15.1% (active),10.3%,17.6%,-4.29% (active),-39.3% (active),41.6%,1.09% (active),56.3%,18.2%,-1.59% (active),39.6%,21.8%,35%,39.7%,23.8%,60.6%,6.73% (active)
CC(C)c1ccc2c(N)c(C(=O)Nc3ccc(C(F)(F)F)cn3)sc2n1,43.5%,22.9%,,65.1%,63.2%,66.9%,64.3%,93.1%,63.8%,33.1%,63%,,74.5%,91.8%,34.3%,88%,60%,50.5%,57.7%,61.6%
O=C(O)c1ccc(-c2ccc(/C=N/NC(=O)c3[nH]c4ccc(Br)cc4c3-c3ccccc3)o2)cc1,18.3%,44.3%,,-8.72% (active),-33.8% (active),49.5%,19.5%,29.3%,38.8%,7.51% (active),34.6%,,-1.82% (active),10.5%,6.58% (active),-36.9% (active),45.5%,0.786% (active),9.47% (active),7.72% (active)
COc1ccc(C(=O)Nc2n[nH]c(Nc3ccccc3)c2C#N)cc1,110%,117%,,125%,104%,117%,104%,106%,119%,,97.8%,103%,118%,97.3%,92.8%,98.3%,137%,109%,124%,101%
N/C(=N\N=C\c1ccc([N+](=O)[O-])cc1)c1c(N)nc(=S)[nH]c1-c1ccc(Cl)cc1Cl,90.2%,82.1%,,,78.5%,101%,54.1%,115%,115%,95%,73%,77.5%,73.1%,94.9%,52.4%,74.7%,104%,102%,57%,114%
NS(=O)(=O)c1ccc(CCNC(=O)CSc2ccc(-c3ccc(Br)cc3)nn2)cc1,47.2%,70.3%,81.2%,,52.9%,62%,75.3%,83.6%,71.1%,36%,75.9%,85.2%,87.7%,72.5%,59.9%,79.2%,38.5%,77%,,51.4%
Cc1cnc(C(=O)NNc2nc3cc(F)ccc3n3c(C(=O)N4CC5CC(C4)N5)ccc23)cn1,51.1%,12.5%,,65.2%,57.8%,25.4%,-2.57% (active),10.5%,48.8%,,43%,43.7%,60.4%,33.9%,11%,8.21% (active),25.5%,-22.8% (active),59.3%,9.91% (active)
Cc1cc2c(cc1Cl)C(=O)/C(=C/c1ccccc1)O2,,14.6%,73.5%,44.4%,-75% (active),-59.7% (active),-38.5% (active),32.7%,-94.3% (active),9.17% (active),-46.8% (active),-36.5% (active),-33.9% (active),64%,24.9%,-98.5% (active),36.1%,30.9%,21.8%,24.6%
Cn1cc(-c2cc3nc(-c4c[nH]c5ccc(Br)cc45)cc(N)n3n2)c2ccccc21,,-35% (active),-48.8% (active),-73.6% (active),-68.9% (active),-71.7% (active),-89.6% (active),-83.5% (active),-85.7% (active),0.783% (active),-73.4% (active),-63.2% (active),-89.4% (active),-32.7% (active),-81.8% (active),-89.7% (active),-84.6% (active),-85.5% (active),-74.4% (active),-52.9% (active)
COc1ccc2c(c1)c(-c1cc(N)n3nc(-c4cn(C)c5ccccc45)cc3n1)cn2C,,-44% (active),-42.2% (active),-75.2% (active),-64.4% (active),-44.6% (active),-88.3% (active),-83% (active),-58% (active),2.2% (active),-76.5% (active),-53.8% (active),-82.2% (active),-56.5% (active),-73.3% (active),-87.6% (active),-67.8% (active),-83% (active),-59.6% (active),-44.5% (active)
O=C(c1ccccc1)C(c1c[nH]c2ccccc12)c1c[nH]c2ccccc12,,41.7%,96.5%,76.7%,35.9%,70.2%,78.7%,58.5%,71.7%,10.3%,72.8%,57.5%,46.8%,60.3%,85.4%,85.4%,76.8%,61.1%,83.5%,29.8%
COc1ccc(Cc2nn(CC(=O)N/N=C/c3ccc(F)cc3)c(=O)c3c(C)noc23)cc1,,27.4%,37.1%,-20.5% (active),64.5%,14%,-20.9% (active),59.3%,40%,70.1%,-0.917% (active),31.3%,-26% (active),46.7%,-19.3% (active),57.1%,54.3%,50.8%,-53.1% (active),13.3%
COC(=O)/C=C/c1cccc2c1C(=O)NC(C)(c1cc3cc4ccccc4cc3oc1=O)N2 (configuration not stated),,30.5%,68%,47.1%,52.9%,26.9%,83.9%,53%,46.1%,46.7%,19.6%,28.5%,-0.792% (active),42.8%,75.3%,44.7%,77.8%,55.9%,33.7%,23.1%
CC1(c2cc3cc(Cl)ccc3oc2=O)NC(=O)c2c(/C=C/C(=O)OC3CC4CCC3(C)C4(C)C)cccc2N1 (configuration not stated),,67%,70.5%,40.8%,36.8%,41.7%,69.9%,48.8%,71.2%,21.6%,84.6%,75.1%,52%,78.5%,46.1%,87.2%,57.2%,69.6%,71.5%,67.2%
CCN(CC)c1ccnc(CNCCSC(c2ccccc2)(c2ccccc2)c2ccc(OC)cc2)c1,,-7.73% (active),21.8%,-30% (active),-67.8% (active),2.36% (active),-50.8% (active),-74% (active),-25.3% (active),-23.6% (active),-92.5% (active),-45.5% (active),-26% (active),4.54% (active),-93.7% (active),-95.8% (active),-45.3% (active),-74.7% (active),-10.2% (active),-87.3% (active)
